Laboratory results published in PubChem BioAssay AID1851 (National Center for Advancing Translational Sciences (NCATS), 2009).
About 5,700 (36%) of roughly 16,000 compounds were called active. About 24% were inconclusive and are not listed. The list shows a part of the results. A number with no mark means an inactive call. Calls follow the shape of the dose curve; as a rule, active = well fitted curve in the direction sought with a large enough effect; inconclusive = small, poorly fitted or top-dose-only effect, or effect the other way; inactive = no such curve, though single readings can be large or run the other way.

Each molecule was assayed against Cytochrome P450 1A2 (Homo sapiens) (UniProt P05177) (assay: Cytochrome panel assay with activity outcomes). Settings: recombinant CYP, pro-luciferin dealkylation, luminescence, p450-cyp1a2; series mostly up to 57.1 µM.
% is scaled to controls: 0 for no effect and ±100 for the full control effect.

Sequence of Cytochrome P450 1A2 (Homo sapiens) (P05177 whole entry, looked up): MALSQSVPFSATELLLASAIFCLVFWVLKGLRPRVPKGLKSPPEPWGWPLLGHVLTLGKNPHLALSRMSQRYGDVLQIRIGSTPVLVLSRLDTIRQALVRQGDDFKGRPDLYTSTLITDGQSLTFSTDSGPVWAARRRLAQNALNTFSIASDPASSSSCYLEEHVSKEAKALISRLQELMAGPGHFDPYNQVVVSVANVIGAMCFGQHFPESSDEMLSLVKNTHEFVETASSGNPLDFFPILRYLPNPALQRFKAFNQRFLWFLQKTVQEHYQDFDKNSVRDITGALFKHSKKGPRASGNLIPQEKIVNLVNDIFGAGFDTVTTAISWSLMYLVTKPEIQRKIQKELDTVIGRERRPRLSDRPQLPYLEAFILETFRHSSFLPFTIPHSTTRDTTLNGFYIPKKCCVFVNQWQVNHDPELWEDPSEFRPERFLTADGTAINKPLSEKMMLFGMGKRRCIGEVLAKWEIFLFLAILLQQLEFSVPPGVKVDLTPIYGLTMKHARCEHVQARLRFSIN

Row | SMILES | activity, negative = inhibition | AC50
1 | CC1CCN(C(=O)CN(C)S(=O)(=O)c2cccc3nsnc23)CC1 |  | inactive
2 | Cc1ccc(S(=O)(=O)N[C@H]2COC(=O)C/C=C\[C@@H](C)[C@H](NS(=O)(=O)c3ccc(C)cc3)COC(=O)[C@H](C)NC(=O)C/C=C\[C@H]2C)cc1 | -1.96% [at 11.4 µM] | 
3 | C=C(CC1([C@@H](NP(=O)(c2ccccc2)c2ccccc2)[C@H]2C[C@@H]2CCN(C(=O)OCC)S(=O)(=O)c2ccc(C)cc2)CC1)c1ccccc1 |  | inactive
4 | O=S(=O)(N/N=C\c1cn(-c2ccccc2)nc1-c1ccccc1)c1ccccc1 |  | 3.55 µM (active)
5 | CCOc1ccc(/C=C/C(=O)Nc2ccc(OC)cc2[N+](=O)[O-])cc1 |  | inactive
6 | COc1cccc(-c2nc(NC3CCNCC3)c3ccccc3n2)c1 |  | 12.6 µM (active)
7 | CCOc1cc(C2NN=C(c3ccccc3)S2)ccc1OCc1ccccc1Cl (stereo unspecified) |  | 3.16 µM (active)
8 | CS(=O)(=O)N1CCC[C@@]2(CCN(c3ncccn3)C2)C1 |  | inactive
9 | OCCN1CCN(c2nc(N3CCCCC3)nc(N3CCCCC3)n2)CC1 |  | inactive
10 | COc1ccccc1CN1CCC2(CC1)CCN(C(=O)c1ccco1)CC2 |  | inactive
11 | CC(=O)Oc1cc(C(C)C)c(OCCN(C)C)cc1C |  | 3.16 µM (active)
12 | Cc1ccc(/C=C2\OC(=O)c3ccccc32)cc1 |  | 0.794 µM (active)
13 | CCN(CC)c1ccc(NC(=O)c2cccnc2)c(C)c1 |  | inactive
14 | O=S(=O)(c1ccccc1)N1CCC2(CC1)CN(Cc1nccs1)C2 |  | inactive
15 | CN(C)S(=O)(=O)c1ccc(C(=O)Nc2ccc(CN3CCCC3)cc2)cc1 |  | 25.1 µM (active)
16 | CCc1cccc2c(C=C(C#N)C#N)cn(CC(=O)N3CCCCC3)c12 |  | inactive
17 | FC(F)(F)c1ccccc1-c1ccc2ncnc(NC3CC3)c2c1 |  | 0.316 µM (active)
18 | CN(C)c1ncc2nc(CCc3ccccc3)c(=O)n(Cc3ccc(F)cc3)c2n1 |  | 10 µM (active)
19 | S=C(S)NCCN1CCNCC1 | -7.09% [at 11.4 µM] | 
20 | CN1CCN(c2ncncc2-c2ccc(N(C)C)cc2)CC1 |  | 12.6 µM (active)
21 | CN(CC(=O)Nc1ccc(F)c(F)c1)S(=O)(=O)c1cccc2nsnc12 |  | 15.8 µM (active)
22 | O=c1c(-c2ccc(F)cc2)nc2cnc(N3CCOCC3)nc2n1C[C@H]1CCCO1 |  | 1.58 µM (active)
23 | O=C1O[C@@H]([C@H](O)[C@H](O)[C@H](O)CO)[C@@H](O)[C@@H]1O | -12.7% [at 11.4 µM] | 
24 | Cc1cccc(C(=O)Nc2nnc(-c3ccc(C(C)(C)C)cc3)s2)c1 |  | inactive

Row | SMILES | activity, negative = inhibition | AC50
25 | CN(C)[C@H]1C(=O)C(C(=O)NCN2CCCC2)=C(O)[C@]2(O)C(=O)C3=C(O)c4c(O)cccc4[C@@](C)(O)[C@H]3C[C@@H]12 |  | inactive
26 | Cc1ccccc1NC(=O)OCc1cn(-c2ccc(Cl)cc2)nn1 |  | 0.447 µM (active)
27 | O=C(N/C(=C/c1ccc(Br)cc1)c1nc2ccccc2[nH]1)c1ccco1 |  | 7.08 µM (active)
28 | CC(C)CN1CCC2(CC1)CCN(C(=O)c1cccc(F)c1)CC2 |  | inactive
29 | Cc1sc(N/N=C/c2cccnc2)nc1-c1ccccc1 |  | 0.0631 µM (active)
30 | COc1ccc(OC)c(C2CC(=O)C3=C(C2)NC(=O)CC3c2ccc(O)c(OC)c2)c1 (stereo unspecified) |  | inactive
31 | Cc1ccc(C)c(NC(=O)Cn2nnc(C(=O)NCc3cccs3)c2N)c1 |  | inactive
32 | Cc1cccc(CNc2cc(-c3c(C)noc3C)ncn2)c1 |  | 1 µM (active)
33 | O=C(c1ccc(C(F)(F)F)cc1)c1c[nH]c(C(=O)NCCCn2ccnc2)c1 |  | 2 µM (active)
34 | O=C(Oc1ccccc1)N1CCC2(CC1)CCN(c1ncccn1)CC2 |  | inactive
35 | Cc1ccc(NC(=O)/C(=C\c2cccnc2)NC(=O)c2ccco2)cc1 |  | inactive
36 | N[C@@H](C(=O)O)c1ccc(O)c(C(=O)O)c1 |  | inactive
37 | CC(=O)OC[C@@H]1O[C@@H](O/N=C2/C[C@@H](O)[C@@H](O)[C@@H]3[C@H]4C(=O)N(c5ccc(F)cc5F)C(=O)[C@@H]4CC[C@H]23)[C@H](OC(C)=O)[C@H](OC(C)=O)[C@@H]1OC(C)=O | -3.19% [at 11.4 µM] | 
38 | Cc1noc(C)c1-c1ccc2ncnc(NCc3cccs3)c2c1 |  | 0.398 µM (active)
39 | O=c1c2c(-c3cccs3)csc2[nH]c(=S)n1-c1ccccc1 |  | 12.6 µM (active)
40 | Cl/C(=C\n1cncn1)c1ccc(Cl)cc1Cl |  | 0.0631 µM (active)
41 | CCNC(=S)NNC(=O)CCn1c2ccccc2c2ccccc21 |  | 2.82 µM (active)
42 | Cc1sc(NC(=O)c2ccco2)c(C(c2cccnc2)N2CCN(C)CC2)c1C (stereo unspecified) |  | inactive
43 | CCN(CC)S(=O)(=O)c1cccc(C(=O)N[C@H](C(=O)OCC(=O)NC(=O)NC)C(C)C)c1 |  | inactive
44 | CC(=O)N(/N=C1\Sc2ccccc2C1=O)c1ccccc1C |  | 14.1 µM (active)
45 | O=C(c1cnccn1)N1CCC[C@@]2(CCN(Cc3ccncc3)C2)C1 |  | 15.8 µM (active)
46 | COC(=O)C/C=C\[C@@H](C)[C@@H](/C=N\O[C@@H](C)CN1CCCc2nc(C)c(C)cc21)NS(=O)(=O)c1ccc(C)cc1 | -5.78% [at 11.4 µM] | 
47 | Cn1c(C(=O)O)c(CC(=O)NCC2COc3ccccc3O2)c2ccccc21 (stereo unspecified) |  | inactive
48 | CO[C@H]1COC(=O)CCC[C@@H](C)[C@H](OC)COC(=O)[C@H]2CCCN2C(=O)C/C=C\[C@@H]1C | -4.29% [at 11.4 µM] | 

Row | SMILES | activity, negative = inhibition | AC50
49 | Cc1ccc(-n2c(C)cc(/C=C(\C#N)C(=O)NCC3CCCO3)c2C)cc1 (stereo unspecified) |  | inactive
50 | CCNc1ncc2nc(-c3ccc(Cl)cc3)c(=O)n(C3CC3)c2n1 |  | 0.501 µM (active)
51 | O=C(CSc1nnc(-c2ccncc2)n1Cc1ccccc1)Nc1nccs1 |  | 11.2 µM (active)
52 | N[C@@H](C(=O)O)c1ccc(C(=O)O)c(C(=O)O)c1 |  | inactive
53 | C[n+]1cc2c3c(ccc2c2ccc4cc5c(cc4c21)OCO5)OCO3 |  | 3.98 µM (active)
54 | Cc1cc(NC(=O)COc2ccc(Cl)cc2Cl)n(-c2ccccc2)n1 |  | 1.78 µM (active)
55 | O=C(O)/C=C/C(=O)Nc1ccc(F)cc1F |  | inactive
56 | O=C(CCCNS(=O)(=O)c1cccc2nsnc12)NCCc1ccccc1 |  | 25.1 µM (active)
57 | Cn1c(=O)c2[nH]c(CSCc3ccccc3)nc2n(C)c1=O | -15.4% [at 2.29 µM] | 
58 | COc1cccc(-c2csc(N3CCN(C(=S)Nc4ccccc4)CC3)n2)c1 |  | 3.16 µM (active)
59 | Cc1ccc(C(=O)/C=C/c2c[nH]c3ccccc23)cc1 |  | 5.62 µM (active)
60 | CS(=O)(=O)c1ccc(-c2cc(Br)sc2-c2ccc(F)cc2)cc1 |  | 0.398 µM (active)
61 | CC[C@H]1CN(C)[C@H]2Cc3c([nH]c4ccccc34)C(=O)C[C@H]1[C@H]2C(=O)OC | -10.5% [at 11.4 µM] | 
62 | Cc1noc(C)c1-c1nccc(N(C)Cc2ccco2)n1 |  | 2 µM (active)
63 | O=c1c2ccccc2nc2n1C(CSc1ccc(F)cc1)CN2 (stereo unspecified) |  | inactive
64 | CCn1nc(C(=O)Nc2ccccc2C)c(Cl)c1Cl |  | 1.26 µM (active)
65 | COc1ccc(C(=O)N2CCC[C@@]3(CCN(Cc4cc(C(F)(F)F)cc(C(F)(F)F)c4)C3)C2)cc1 |  | inactive
66 | Cc1ccc(N2C(=O)CSC2c2cccnc2)cc1F (stereo unspecified) |  | 15.8 µM (active)
67 | O=C(O)[C@@H]1Cc2c([nH]c3ccccc23)[C@@H](CCCCO)N1 | -9.61% [at 2.29 µM] | 
68 | Cc1ccc2c(c1)nnn2C1CCN(S(=O)(=O)c2ccc(C(=O)N3C(C)CCCC3C)cc2)CC1 (stereo unspecified) |  | inactive
69 | COCCn1c(=O)c(-c2cccc(Cl)c2)nc2cncnc21 |  | 0.631 µM (active)
70 | Cc1cc(N2C(=O)C(O)=C(C(=O)c3ccco3)C2c2ccc(O)cc2)no1 (stereo unspecified) |  | inactive
71 | COc1cc(/C=C(/NC(=O)c2ccccc2)C(=O)Nc2ccccc2)c([N+](=O)[O-])cc1OC |  | inactive
72 | Cc1cc(-c2c(C)[nH]n(-c3ccccc3)c2=O)n(-c2ccccc2)n1 |  | inactive

Row | SMILES | activity, negative = inhibition | AC50
73 | C[C@]12CC[C@H]3c4ccc(O)cc4CC[C@@H]3[C@H]1C/C(=N/O)[C@H]2O | -12.7% [at 11.4 µM] | 
74 | c1ccc(SCc2nc3ccccc3[nH]2)cc1 |  | 11.2 µM (active)
75 | O=C(NC(=S)Nc1cccc(Cl)c1N1CCCCC1)c1cccs1 |  | 10 µM (active)
76 | O=C(c1cc(C(F)(F)F)cc(C(F)(F)F)c1)N1CCC2(CCN(Cc3ccccc3)CC2)CC1 |  | inactive
77 | COc1cccc(-c2cncnc2NC2CCNCC2)c1 |  | inactive
78 | O=c1cnc2cnc(N3CCOCC3)nc2n1Cc1cccs1 |  | 2.51 µM (active)
79 | O=C(Nc1ccccc1)N1CCCC2(CCN(C(=O)c3cnccn3)CC2)C1 |  | inactive
80 | Cc1ccccc1-c1cncnc1NCc1ccccc1 |  | 12.6 µM (active)
81 | O=C(CC(=O)c1ccncc1)c1ccccc1 |  | 0.1 µM (active)
82 | O=C(O)[C@@H]1[C@@H](C(=O)NCc2cccnc2)[C@@H]2C=C[C@@H]1O2 | -0.421% [at 2.29 µM] | 
83 | COc1ccccc1-c1c(C)oc2c(CN3CCN(CCO)CC3)c(O)ccc2c1=O |  | inactive
84 | CC(=O)Oc1ccc(C(c2ccc(OC(C)=O)cc2)c2ccccn2)cc1 |  | inactive
85 | CCCCCCCCCCCCCCSCC(=O)O |  | inactive
86 | CCc1c2c(nc3c(C(C)C)cccc13)-c1cccc(=O)n1C2 |  | 0.398 µM (active)
87 | C#CCSc1nnc(-c2sc(-c3ccccc3)nc2C)n1C |  | 4.47 µM (active)
88 | COc1ccc(NC(=O)CSC2=NC(=O)CC(C)=N2)cc1 |  | inactive
89 | O=C(Oc1ccccc1)N1CCC2(CCCN(c3cccc(-c4ccccc4)c3)C2)CC1 |  | inactive
90 | CCOC(=O)CN(C(=O)CCC(=O)Nc1cc(C)on1)C(C(=O)NC1CCCC1)c1cccnc1 (stereo unspecified) |  | inactive
91 | O=C(CSc1ccccc1)Nc1ccc(N2CCN(c3ccccc3)CC2)c(F)c1 |  | inactive
92 | O=c1cnc2cnc(Oc3ccccc3)nc2n1CCc1ccccc1 |  | 3.16 µM (active)
93 | O=S(=O)(O)c1ccc(-c2nnc(-c3ccccn3)nc2-c2ccc(S(=O)(=O)O)o2)o1 | -8.46% [at 11.4 µM] | 
94 | N=C(N)SCCc1ccncc1 | -17.8% [at 2.29 µM] | 
95 | CCOC(=O)N1CCN(S(=O)(=O)c2ccc3[nH]cc(C(=O)O)c(=O)c3c2)CC1 |  | inactive
96 | CC(C)(C)NC[C@H](O)COc1cccc2c1CCCC2=O |  | inactive
